EBNA-1 inh: blocks EBNA-1 binding to DNA | EBNA-1 DNA binding, fluorescence polarization | actives 0.34% (n = 300,000) | inhibition, % at 14.8 µM; in the data active = inhibition above about 28%
PAFAH1B3 FP inh: inhibitors of human PAFAH1B3. Q15102. recombinant PAFAH1B3, FP-rhodamine probe, fluorescence polarization. inhibition, % at 3.39 µM. actives 0.28% (n = 340,000). AID 492972;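 active = inhibition above the screen-wide average of all tested compounds plus 3 SD, cut at about 25% in these data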
Target sequence (Q15102 whole entry, looked up): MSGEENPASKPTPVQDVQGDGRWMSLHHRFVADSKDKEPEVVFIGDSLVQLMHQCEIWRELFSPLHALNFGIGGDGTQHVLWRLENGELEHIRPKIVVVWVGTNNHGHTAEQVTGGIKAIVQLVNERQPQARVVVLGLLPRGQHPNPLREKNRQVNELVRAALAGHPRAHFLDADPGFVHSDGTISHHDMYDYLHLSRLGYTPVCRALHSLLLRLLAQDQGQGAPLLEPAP
pPAFAH inh: inhibitors of human plasma PAF acetylhydrolase (pPAFAH); recombinant pPAFAH, FP-rhodamine probe fluorescence polarization; actives 1.5% (n = 330,000); inhibition, % at 3.39 µM; Q13093;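 active = inhibition above the mean inhibition across the screen plus 3 SD, cut at about 25% in these data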;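 also: inhibitors block binding of the rhodamine activity-based probe so polarization drops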
PAFAH2 FP inh: inhibitors of human PAFAH2; Q99487; recombinant PAFAH2, FP-rhodamine activity probe, fluorescence polarization; inhibition, % at 3.39 µM; actives 0.99% (n = 340,000);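 active = inhibition above the mean over all tested compounds plus 3 SD, cut at about 30% in these data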;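 also: inhibitors block probe labeling of enzyme so polarization drops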
ZTA counter: counter-screen for EBNA-1 inhibitors: inhibitors of Epstein-Barr virus ZTA; inhibition, % at 11 µM; P03206; ZTA-DNA binding, fluorescence polarization; actives 0.15% (n = 320,000); in the data active = inhibition above about 33%
Target sequence (P03206 whole entry, looked up): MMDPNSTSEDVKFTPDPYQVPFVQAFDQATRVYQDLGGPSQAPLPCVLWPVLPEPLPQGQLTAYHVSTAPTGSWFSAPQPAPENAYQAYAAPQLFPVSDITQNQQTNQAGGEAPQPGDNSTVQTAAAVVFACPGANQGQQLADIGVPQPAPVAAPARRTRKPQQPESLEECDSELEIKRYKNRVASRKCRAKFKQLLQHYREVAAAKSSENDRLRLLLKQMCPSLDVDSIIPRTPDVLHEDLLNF
PAFAH1B2 inh: inhibitors of human PAFAH1B2; P68402; recombinant PAFAH1B2, FP-rhodamine activity probe, fluorescence polarization; inhibition, % at 3.39 µM; actives 1.2% (n = 340,000); AID 492953;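 active = inhibition above the mean of all tested compounds plus 3 SD, cut at about 24% in these data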
Large screens that a line does not name were inactive. Only some compounds are listed: those with a hit (about 2.9% of all), similar ones and a draw of the others.

COC(=O)c1cc(S(=O)(=O)NCCc2ccc(Cl)cc2)c[nH]1	PAFAH1B2 inh 26
O=c1[nH]c2ccc(S(=O)(=O)Nc3ccc(Cl)cc3)cc2o1	PAFAH1B2 inh 54 (no result: EBNA-1 inh, pPAFAH inh, ZTA counter)
CN(C(=O)COC(=O)c1cc(-c2ccccc2Cl)nc2ccccc12)C1CCS(=O)(=O)C1 (configuration not stated)	pPAFAH inh 27
O=C(CCOc1ccccc1)N1CCN(c2ccc(O)cc2)CC1	pPAFAH inh 31
Cc1cc2nc(SCC(=O)N(C)C)c3c(c2cc1C)CCCC3	pPAFAH inh 31
Cc1ccc(C(=O)OCC(=O)NCCc2ccccc2)cc1S(=O)(=O)N1CCOCC1	none
CCCCC1=CC2=CC(=O)C(C)(O)C(=O)C2=CO1 (configuration not stated)	pPAFAH inh 41 (no result: PAFAH1B3 FP inh, PAFAH2 FP inh, PAFAH1B2 inh)
Cc1ccc(S(=O)(=O)Oc2ccc(C3C4=C(CCCC4=O)N(CCC(=O)O)C4=C3C(=O)CCC4)cc2Cl)cc1	PAFAH1B2 inh 39
COc1cc(C(=O)NC2CCN(CC(=O)Nc3cccc(C)c3C)CC2)cc(OC)c1OC	none
O=c1ccn(C2CCCO2)c(=O)[nH]1 (configuration not stated)	none (no result: EBNA-1 inh, pPAFAH inh, ZTA counter)
O=C(O)Cc1ccc(O)cc1	none
COc1cc(-c2ccc(NC(=O)NC3CC3)c(OC)c2)ccc1NC(=O)NC1CC1	none (no result: PAFAH1B3 FP inh, PAFAH2 FP inh, PAFAH1B2 inh)
O=S(=O)(O)c1cc(O)c2c(O)c(N=Nc3cc(Cl)ccc3O)c(S(=O)(=O)O)cc2c1	PAFAH1B3 FP inh 35, pPAFAH inh 33, PAFAH2 FP inh 49, PAFAH1B2 inh 34
COc1ccc(N(CC(=O)NC2CCCCC2C)S(=O)(=O)c2c(C)nn(C)c2C)cc1 (configuration not stated)	none
COc1cc(C=O)ccc1OCCSc1ccc(Cl)cc1	PAFAH1B2 inh 56
O=S(=O)(NCC1COc2ccccc2O1)c1ccccc1F (configuration not stated)	none (no result: EBNA-1 inh, ZTA counter)
CC(C)(C)OC(=O)COc1ccc(/C=N/NC(=O)CN2CCCCC2)cc1	none (no result: EBNA-1 inh, pPAFAH inh, ZTA counter)
COc1cc(CC(=O)O)ccc1O	pPAFAH inh 34
Cc1cccc(N2CCN(C(=O)N3CCCCC3)CC2)c1C	pPAFAH inh 28.5
Clc1ccccc1Cn1c(/C=C/c2ccco2)nc2ccccc21	pPAFAH inh 31
NC(=O)c1c(NC(=O)COC(=O)c2ccc(S(=O)(=O)Nc3ccccc3)cc2)sc2c1CCCC2	none
CCCC(=O)NC(c1ccco1)c1cc(Cl)c2cccnc2c1O (configuration not stated)	pPAFAH inh 30
C#CCOCCOCCOCCNc1nc(N2CCN(C(=O)CCCCCCCCCCNC(=O)[C@H](CCCCN)n3cc(C[C@@H](C)CC)nn3)CC2)nc(N2CCN(C(=O)CCCCCCCCCCNC(=O)[C@H](CCCCN)n3cc(C[C@@H](C)CC)nn3)CC2)n1	ZTA counter 91
COCCNC(=O)C(c1ccc(F)cc1)N(Cc1cccs1)C(=O)CCC(=O)Nc1ccccn1 (configuration not stated)	none
Cc1ccc(SCc2ccc(C(=O)Nc3cc([N+](=O)[O-])ccc3C)cc2)cc1	PAFAH1B2 inh 29
Cc1cc2c(cc1C)C(c1ccsc1)CC(=O)N2 (configuration not stated)	none
CCOc1ccccc1N1CCN(C(=O)Nc2ccc(Cl)c(Cl)c2)CC1	none (no result: PAFAH1B3 FP inh, PAFAH2 FP inh, PAFAH1B2 inh)
Cc1c(C(=O)OCCOc2ccccc2)[nH]c2c1C(=O)CCC2	none
COc1ccc(CC(=O)c2c(O)cc(O)cc2O)cc1OC	pPAFAH inh 25
Cc1ccc(Nc2ccc(C(=O)O)cc2N)cc1	pPAFAH inh 28 (no result: PAFAH1B3 FP inh, PAFAH2 FP inh, PAFAH1B2 inh)
CCOC(=O)CCCCCN1C(=O)c2cccc3cccc(c23)C1=O	none
O=C(OCC(=O)N1CCCCC1)c1ccccc1SCC(=O)N1CCCCC1	none
COC(=O)c1c(-c2c(Cl)cccc2Cl)noc1NC(=O)NN1CCOCC1	none
Cc1cc(-c2ccc(N=Nc3c(S(=O)(=O)O)cc4cc(S(=O)(=O)O)cc(N)c4c3O)c(C)c2)ccc1N=Nc1c(S(=O)(=O)O)cc2cc(S(=O)(=O)O)cc(N)c2c1O	EBNA-1 inh 69, pPAFAH inh 53, ZTA counter 181 (no result: PAFAH1B3 FP inh, PAFAH2 FP inh, PAFAH1B2 inh)
Cc1ccc(N2C(=O)C(F)(F)C2c2ccccc2)cc1 (configuration not stated)	none
Cc1ccc(C)n1-c1sc2c(c1C(=O)O)CCCC2	pPAFAH inh 26
COc1cccc(-n2c(CNc3ccc(F)cc3)nnc2SCC(N)=O)c1	PAFAH1B2 inh 26
Cc1ccc(S(=O)(=O)N2[C@@H](c3ccccc3)C(C(=O)O)=CC[C@H]2c2cccs2)cc1	PAFAH1B2 inh 25
Cc1nn(CC(=O)Nc2ccc(N3CCOCC3)cc2)c(C)c1Cl	none
COc1cc(/C=C2/CC/C(=C/c3ccc(O)c(OC)c3)C2=O)ccc1O	none
Cc1nnc(SCC2=C(C(=O)O)N3C(=O)C(NC(=O)C(C)n4nc(C(F)(F)F)cc4C)C3SC2)s1 (configuration not stated)	none
COc1ccccc1/C=C/c1nc(S(=O)(=O)c2ccccc2)c(N(C)C)o1	none
CCCn1c(=O)c2[nH]c(-c3ccc(OCC(=O)Nc4ccc(C#N)cc4)cc3)nc2n(CCC)c1=O	none
Cc1ccc(/C=C2\SC(=S)N(Cc3ccccc3)C2=O)o1	none
COc1ccccc1C(=O)COC(=O)CNS(=O)(=O)c1ccc(C)cc1	none
CCC1Sc2ccc(S(=O)(=O)CCC(=O)NCc3ccco3)cc2NC1=O (configuration not stated)	none
CCOc1ncccc1C(=O)OCC(=O)c1cccc(Br)c1	none
c1ccc(SCCOCCN2CCc3ccccc3C2)cc1	none
Cc1cc(C(=O)CSc2nc3ccc(Cl)cc3[nH]2)c(C)n1Cc1ccco1	none
O=C(c1cn(-c2ccccc2)nc1-c1cccnc1)N1CCN(S(=O)(=O)c2ccc(Cl)cc2)CC1	PAFAH1B2 inh 29 (no result: EBNA-1 inh, pPAFAH inh, ZTA counter)
O=C(COC(=O)c1sc2cc(Cl)ccc2c1Cl)Nc1ncc(Cl)cc1Cl	none (no result: PAFAH1B3 FP inh, PAFAH2 FP inh, PAFAH1B2 inh)
CN(CC(=O)Nc1ccc(F)cc1)CC(=O)NC1CCCCC1	none (no result: EBNA-1 inh)
COC(=O)CCC(=O)OC1(C)C(=O)C=C2C=C(C3CC3)OC=C2C1=O (configuration not stated)	pPAFAH inh 26 (no result: PAFAH1B3 FP inh, PAFAH2 FP inh, PAFAH1B2 inh)
O=C(COc1ccc(Br)cc1)NC(=S)Nc1ccccc1N1CCOCC1	PAFAH1B2 inh 26
O=C(O)C1C2C=CC3(CN(c4cccc(C(F)(F)F)c4)C(=O)C13)O2 (configuration not stated)	PAFAH1B2 inh 25.3
COc1ccc2nc(C)cc(SCC(=O)N/N=C/c3ccc(O)c(O)c3)c2c1	pPAFAH inh 29
CCC(=O)NC(c1ccc(C)cc1)c1cc(Cl)c2cccnc2c1O (configuration not stated)	none (no result: EBNA-1 inh, ZTA counter)
COc1cc(/C=N/NC(N)=S)ccc1OCC(=O)Nc1ccc(C)cc1	EBNA-1 inh 47, ZTA counter 34
CC(C(=O)Nc1nccs1)c1ccc([N+](=O)[O-])cc1 (configuration not stated)	none
Cc1cc(C)n(C(C)CC(=O)Nc2ccc3c(c2)OCO3)n1 (configuration not stated)	none
